Most compounds without a hit are left out; they make up all but 1.3% or so of the library.
PGC1a acetyl inh: lowers PGC1a acetylation signal in U2OS cells | AlphaScreen anti-acetyl-lysine; with virally co-expressed GCN5 acetyltransferase | inhibition, % at 15.6 µM | 350,000 tested, 0.17% active;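 active = every replicate shows inhibition of at least 40%; inconclusive = mean inhibition at least 40% but some replicate below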;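 also: 0% = neutral control wells and 100% = positive control wells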
Rce1 inhib: inhibitors of yeast Ras-converting enzyme; AID 2563; Q03530; 290,000 tested, 0.27% active; calls only; yeast membranes, quenched prenylated peptide cleavage fluorescence;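 active = fall in fluorescence gain of 50% or more versus controls, with final raw signal at or below 3038400; inconclusive = same 50% fall but final raw signal above 3038400; inactive = fall in fluorescence gain under 50%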;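 also: plate controls were neutral control wells for no effect and wells lacking membranes for full effect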
Target sequence (Q03530 whole entry, looked up): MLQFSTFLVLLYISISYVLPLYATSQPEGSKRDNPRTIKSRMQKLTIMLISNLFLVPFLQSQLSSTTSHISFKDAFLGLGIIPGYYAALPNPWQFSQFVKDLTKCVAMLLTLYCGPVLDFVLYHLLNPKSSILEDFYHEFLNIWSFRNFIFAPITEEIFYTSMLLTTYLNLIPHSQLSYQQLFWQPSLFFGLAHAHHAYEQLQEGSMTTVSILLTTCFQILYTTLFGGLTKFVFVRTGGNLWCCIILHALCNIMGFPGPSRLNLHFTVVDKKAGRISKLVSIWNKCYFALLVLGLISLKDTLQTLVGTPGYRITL
HIF activator: HIF pathway transcriptional activation; AID 1910; U2OS HRE-luciferase reporter, luminescence; normalized: DMSO 0%, desferrioxamine 100%; 300,000 tested, 0.32% active; activation, % at 7.5 µM (by protocol);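 active = mean activation of at least 10% of the iron chelator positive control signal, with at least half of replicates also reaching 10%; inconclusive = mean and replicate majority disagree about reaching 10%; inactive = mean and most replicates under 10%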
Statin myotox sup: protects C2C12 myotubes from simvastatin toxicity; 330,000 tested, 0.78% active; AID 602340; ATP luminescence, 48 h; scaled: DMSO 0, geranylgeraniol control 100; rescue of ATP level, % at 7.49 µM;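 active = mean ATP rescue above about 67%, or every replicate alone reaching that limit, limit read from the data, passing the limit was not always enough; inconclusive = no clear call, values can overlap the other calls; inactive = mean under the limit and some replicate under it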;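 also: myotubes were challenged with 10 µM simvastatin during compound exposure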
AI-2 QS modul: modulators of Vibrio harveyi AI-2 quorum sensing system; Vibrio harveyi JMH597 AI-2 luminescence/OD600 ratio, 9 h; active compounds read low; strain lacks LuxN and CqsS sensors; 0 = neutral-control median; 300,000 tested, 0.4% active; activity change, % at 7.5 µM; in the data active = activity change below about -75%, passing the limit was not always enough; inconclusive = no clear call, values can overlap the other calls;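 also: luminescence divided by OD600 gain over 9 h not by final OD600 alone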
JMH597 growth rt: retest: blocks Vibrio harveyi JMH597 growth | shares compounds with AI-2 QS modul | OD600 absorbance, 9 h; lacks LuxN and CqsS sensors | growth inhibition, % at 7.5 µM | 750 tested, 1% active | AID 2726;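 active = every replicate shows growth inhibition above 50%; inconclusive = at least half, but not all, replicates pass that cutoff; inactive = fewer than half of replicates pass it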
BB721 const-QS lum: retest counter-screen: lowers luminescence of constitutive-QS Vibrio harveyi BB721 | shares compounds with AI-2 QS modul | 9 h | inhibition, % at 7.5 µM | 750 tested, 95% active;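 active = inhibition above about 80% in every replicate, not just on average, limit read from the data; inconclusive = at least half of replicates past the limit, but not all; inactive = fewer than half of replicates past the limit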
BB721 growth rt: retest: inhibitors of Vibrio harveyi BB721 growth; shares compounds with AI-2 QS modul; OD600 absorbance, 9 h; growth inhibition, % at 7.5 µM; 750 tested, 3% active; AID 2728;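 active = every replicate shows growth inhibition above 50%; inconclusive = at least half but not all replicates above 50% inhibition; inactive = under half of replicates above 50% inhibition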
JMH597 AI-2 mod: Vibrio harveyi AI-2 signaling luminescence modulation – JMH597 strain, confirmation; Vibrio harveyi JMH597 AI-2 quorum sensing luminescence, 9 h; luxN and CqsS knockout, AI-2 only; inhibition, % at 7.5 µM; shares compounds with AI-2 QS modul; 750 tested, 97% active;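 active = every replicate shows more than 75% inhibition of signal versus neutral control wells; inconclusive = half to three quarters of replicates exceed 75% inhibition; inactive = fewer than half of replicates exceed 75% inhibition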
* marks the source's active call; other numbers are inactive results; i = inactive; ? = inconclusive; / = no result given.

SMILES	PGC1a acetyl inh	Rce1 inhib	HIF activator	Statin myotox sup	AI-2 QS modul	JMH597 growth rt	BB721 const-QS lum	BB721 growth rt	JMH597 AI-2 mod
COc1ccc(/C=C/C(=O)c2ccc(O)cc2)cc1	3	i	2	4	-93*	22	97*	6	97*
Cc1nc(C(=O)Nc2cc(Cl)ccc2Cl)nn1-c1cc(OC(C)C)c(Cl)cc1Cl	2	i	-1	2	14	/	/	/	/
CCN1[C@H](C(=O)NCc2cccc(OC)c2)[C@@H](CO)[C@@H]2Cn3c(ccc(C4=CCCC4)c3=O)[C@@H]21	/	/	/	1	/	/	/	/	/
O=C1CCCC(=O)N1c1ccc(Oc2ccc(Cl)cc2)cc1	/	i	3	/	-84*	-18	89*	-38	92*
CCOC(=O)CC1CCCCN1C(=O)c1cc(COc2cccc3cnccc23)on1 (configuration not stated)	/	i	-1	-19	-86*	22	88*	23	93*
O=C(/C=C/c1ccccc1[N+](=O)[O-])NCc1ccc(Cl)cc1	/	i	0	/	?	-4	91*	10	93*
Cc1ccc(S(=O)(=O)Nc2cccc3c2O[C@H](CN(C)S(=O)(=O)c2cccs2)[C@H](C)CN([C@@H](C)CO)C3=O)cc1	8	/	/	/	/	/	/	/	/
O=C(O)CN1C2=NCCCN2c2ccccc21	2	i	0	/	15	/	/	/	/
COc1ccc2c3c([nH]c2c1)[C@@H](CO)N(C)CC31CN(S(=O)(=O)c2cccc(F)c2)C1	3	/	/	/	/	/	/	/	/
Cc1ccc(C2(C)NC(=O)N(CC(=O)Nc3ccc4c(c3)OCO4)C2=O)cc1 (configuration not stated)	34	i	0	2	-95*	11	97*	51	98*
CCOC(=O)/C(C#N)=C/c1c(N2CCN(Cc3ccc4c(c3)OCO4)CC2)nc2c(C)cccn2c1=O	3	i	0	/	32	/	/	/	/
CCCC1(c2ccccc2)NC(=O)N(CC(=O)Nc2ccc3c(c2)OCCO3)C1=O (configuration not stated)	-10	/	/	0	/	/	/	/	/
CO[C@H]1CN(C)C(=O)c2cc(NC(=O)c3cnccn3)ccc2OC[C@H](C)N(CCc2ccccc2)C[C@H]1C	-5	/	/	-3	/	/	/	/	/
COc1ccc(NC(=O)CN(c2ccc(OC)c(Cl)c2)S(=O)(=O)c2ccccc2)cc1	/	i	0	32	?	17	-6	18	-3
C/C=C/c1cccc(-c2nc(C(=O)NCc3ccncc3)cc3c2[C@@H](CCO)N([S@](=O)C(C)(C)C)C3)c1	6	/	/	/	/	/	/	/	/
CCOC(=O)c1cccc(NC(=O)C(C)N2C(=O)c3ccccc3C2=O)c1 (configuration not stated)	4	i	0	3	-95*	11	99*	-1	99*
O=C(CSCC(=O)N1CCOCC1)Nc1nc(-c2ccc3c(c2)OCO3)cs1	-3	i	3	13	29	/	/	/	/
CCCN1[C@@H]2Cn3c(ccc(-c4ccccc4F)c3=O)[C@H]1[C@@H](C(=O)NCc1ccccn1)[C@@H]2CO	4	/	/	/	/	/	/	/	/
O=C(COc1cccc(C(F)(F)F)c1)Nc1ccc(S(=O)(=O)N2CCCCC2)cc1	/	i	0	/	-18	/	/	/	/
O=C(CNC(=O)c1ccccc1)N/N=C/c1ccccc1Cl	/	i	0	/	-90*	21	96*	15	97*
Cc1noc(C)c1CSCC(=O)N(C)CC(=O)Nc1ccc(Cl)c(C(F)(F)F)c1	-1	i	-1	-4	-87*	13	95*	-4	96*
CCN(CC)S(=O)(=O)c1ccc(NC(=O)Cn2c(=O)sc3ccccc32)cc1	/	i	0	/	-82*	17	91*	18	94*
COc1ccc(NC(=O)Nc2cccc3c2O[C@@H](CN(C)C(=O)Nc2ccc(OC)cc2)[C@H](C)CN([C@@H](C)CO)C3=O)cc1	12	/	/	18	/	/	/	/	/
CCCNC(=O)N1C[C@@H](C)[C@H](OC)CN(C)C(=O)c2ccc(NC(=O)C3CCC3)cc2OC[C@@H]1C	7	/	/	-15	/	/	/	/	/
O=C(COc1ccccc1)Nc1nnc(-c2ccccc2)o1	15	i	0	23	-45	/	/	/	/
SMILES	PGC1a acetyl inh	Rce1 inhib	HIF activator	Statin myotox sup	AI-2 QS modul	JMH597 growth rt	BB721 const-QS lum	BB721 growth rt	JMH597 AI-2 mod
O=C(O)C[C@@H]1CC[C@H](NC(=O)Nc2ccccc2)[C@@H](CO)O1	-2	/	/	-13	/	/	/	/	/
C[C@H](CO)N1C[C@H](C)[C@H](CN(C)C(=O)Nc2ccccc2)OCCCC[C@H](C)Oc2ccc(NC(=O)c3ccncc3)cc2C1=O	3	/	/	/	/	/	/	/	/
CCCC1(c2ccccc2)NC(=O)N(CC(=O)NCc2ccc(C)cc2)C1=O (configuration not stated)	/	i	0	-5	-91*	-6	89*	-13	94*
CCCNC(=O)C[C@H]1C[C@@H]2c3cc(N(C)C)ccc3O[C@@H]2[C@@H](CO)O1	-7	/	/	0	/	/	/	/	/
O=C(C[C@@H]1CC[C@@H]2[C@H](COC[C@@H](O)CN2Cc2cccc(Cl)c2)O1)N1CCCCC1	-12	/	/	15	/	/	/	/	/
COc1ccccc1CNC(=O)COc1ccc(S(=O)(=O)N2CCCC2)cc1	/	i	1	-1	?	19	85*	8	93*
CCC1(c2ccccc2)NC(=O)N(CC(=O)Nc2ccc3c(c2)OCO3)C1=O (configuration not stated)	2	i	1	/	-93*	28	96*	30	97*
C=CCSc1nnc(-c2cccc3ccccc23)o1	-11	/	/	2	/	/	/	/	/
COc1cc2c(cc1OC)C(C1C(=O)CCCC1=O)N(C(=O)CCl)CC2 (configuration not stated)	-4	i	0	3	11	/	/	/	/
C=CCn1c(CCNC(=O)c2ccc(Cl)c(Cl)c2)nnc1SCCOc1ccc(OC)cc1	-3	i	0	57	-84*	61	90*	37	94*
CCC1(c2ccccc2)NC(=O)N(CC(=O)NNC(=O)c2ccoc2C)C1=O (configuration not stated)	/	i	2	/	3	/	/	/	/
Cc1cc(C)cc(OCc2nc(-c3cccnc3)no2)c1	7	i	1	/	-95*	9	99*	-2	99*
CCOC(=O)c1ccc(NC(=O)CSc2nc3ncccc3[nH]2)cc1	0	i	2	/	-91*	31	97*	40	97*
S=C(Nc1ccc2cn[nH]c2c1)Nc1ccc(Cl)cc1Cl	/	i	4	/	2	/	/	/	/
O=C(COc1nncc2ccccc12)Nc1ccc(F)c(F)c1	-10	/	0	/	-96*	-23	99*	-18	99*
CCN1CC(=O)N2[C@H](C1)[C@H](c1ccc(-c3ccccc3F)cc1)[C@@H]2CO	-14	/	/	/	/	/	/	/	/

From PubChem BioAssay
